About 7,900 targets were measured; listed, in parts, are those with a hit and a random draw of the rest. About 0.6% of all pairs of compound and target were hits. Values without a mark were called inactive.

Chain of UniProt Q96GA3 (Q96GA3 whole entry, looked up): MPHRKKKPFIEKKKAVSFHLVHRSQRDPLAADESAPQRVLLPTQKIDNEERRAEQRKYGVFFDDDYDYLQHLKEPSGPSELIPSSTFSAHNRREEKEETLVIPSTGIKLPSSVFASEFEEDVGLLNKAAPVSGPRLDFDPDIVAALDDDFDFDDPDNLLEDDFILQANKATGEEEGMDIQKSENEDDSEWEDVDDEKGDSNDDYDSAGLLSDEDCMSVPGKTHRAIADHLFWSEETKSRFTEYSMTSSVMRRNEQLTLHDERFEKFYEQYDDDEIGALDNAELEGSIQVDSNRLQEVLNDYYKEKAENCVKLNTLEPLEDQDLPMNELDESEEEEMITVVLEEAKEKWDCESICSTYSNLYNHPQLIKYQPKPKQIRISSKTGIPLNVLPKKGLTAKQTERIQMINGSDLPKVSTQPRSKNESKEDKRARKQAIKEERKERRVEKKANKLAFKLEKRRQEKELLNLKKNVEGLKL
Chain of UniProt Q92615 (Q92615 whole entry, looked up): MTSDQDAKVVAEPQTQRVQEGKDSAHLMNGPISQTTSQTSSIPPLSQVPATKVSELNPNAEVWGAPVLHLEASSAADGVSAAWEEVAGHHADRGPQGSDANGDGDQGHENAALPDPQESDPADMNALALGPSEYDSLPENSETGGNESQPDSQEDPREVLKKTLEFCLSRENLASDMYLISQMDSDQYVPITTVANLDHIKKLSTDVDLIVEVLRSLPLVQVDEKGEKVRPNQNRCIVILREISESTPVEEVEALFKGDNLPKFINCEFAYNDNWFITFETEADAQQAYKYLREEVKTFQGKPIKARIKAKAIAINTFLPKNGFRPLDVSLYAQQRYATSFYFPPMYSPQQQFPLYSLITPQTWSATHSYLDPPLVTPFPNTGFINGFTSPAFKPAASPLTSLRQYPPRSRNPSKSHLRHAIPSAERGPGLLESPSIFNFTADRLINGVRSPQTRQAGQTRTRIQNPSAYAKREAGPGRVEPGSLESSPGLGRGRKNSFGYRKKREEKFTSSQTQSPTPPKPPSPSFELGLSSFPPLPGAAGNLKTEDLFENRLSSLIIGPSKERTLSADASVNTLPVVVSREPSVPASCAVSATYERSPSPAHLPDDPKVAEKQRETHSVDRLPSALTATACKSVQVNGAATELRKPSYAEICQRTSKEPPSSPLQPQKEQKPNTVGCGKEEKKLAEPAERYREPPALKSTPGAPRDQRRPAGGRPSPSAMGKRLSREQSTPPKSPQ
Chain of UniProt Q9Y2E5 (Q9Y2E5 whole entry, looked up): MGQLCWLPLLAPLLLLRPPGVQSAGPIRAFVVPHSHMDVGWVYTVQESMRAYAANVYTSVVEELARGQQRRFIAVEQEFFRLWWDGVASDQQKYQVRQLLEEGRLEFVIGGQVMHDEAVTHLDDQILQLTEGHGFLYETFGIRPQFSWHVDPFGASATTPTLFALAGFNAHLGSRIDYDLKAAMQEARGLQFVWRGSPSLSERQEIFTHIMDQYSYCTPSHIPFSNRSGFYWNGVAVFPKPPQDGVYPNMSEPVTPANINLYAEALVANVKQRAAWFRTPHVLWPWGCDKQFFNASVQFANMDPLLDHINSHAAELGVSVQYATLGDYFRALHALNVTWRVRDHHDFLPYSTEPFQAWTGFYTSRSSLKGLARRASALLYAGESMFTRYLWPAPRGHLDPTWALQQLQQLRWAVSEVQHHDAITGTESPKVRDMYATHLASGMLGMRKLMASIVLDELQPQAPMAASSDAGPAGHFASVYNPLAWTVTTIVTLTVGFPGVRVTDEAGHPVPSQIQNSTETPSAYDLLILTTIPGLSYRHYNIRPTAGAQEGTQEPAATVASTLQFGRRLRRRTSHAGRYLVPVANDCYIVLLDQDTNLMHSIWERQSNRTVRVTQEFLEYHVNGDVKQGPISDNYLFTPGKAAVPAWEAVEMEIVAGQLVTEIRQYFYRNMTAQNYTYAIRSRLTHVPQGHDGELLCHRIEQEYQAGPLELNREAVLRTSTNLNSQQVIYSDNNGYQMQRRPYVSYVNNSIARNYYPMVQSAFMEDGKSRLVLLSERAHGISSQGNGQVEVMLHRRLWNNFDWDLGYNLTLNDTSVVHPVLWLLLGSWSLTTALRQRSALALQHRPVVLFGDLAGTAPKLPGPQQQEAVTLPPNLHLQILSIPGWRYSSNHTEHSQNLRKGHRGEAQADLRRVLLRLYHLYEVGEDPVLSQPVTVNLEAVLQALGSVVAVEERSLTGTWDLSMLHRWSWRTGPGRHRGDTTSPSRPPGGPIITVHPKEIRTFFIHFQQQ
Chain of UniProt Q9HCC0 (Q9HCC0 whole entry, looked up): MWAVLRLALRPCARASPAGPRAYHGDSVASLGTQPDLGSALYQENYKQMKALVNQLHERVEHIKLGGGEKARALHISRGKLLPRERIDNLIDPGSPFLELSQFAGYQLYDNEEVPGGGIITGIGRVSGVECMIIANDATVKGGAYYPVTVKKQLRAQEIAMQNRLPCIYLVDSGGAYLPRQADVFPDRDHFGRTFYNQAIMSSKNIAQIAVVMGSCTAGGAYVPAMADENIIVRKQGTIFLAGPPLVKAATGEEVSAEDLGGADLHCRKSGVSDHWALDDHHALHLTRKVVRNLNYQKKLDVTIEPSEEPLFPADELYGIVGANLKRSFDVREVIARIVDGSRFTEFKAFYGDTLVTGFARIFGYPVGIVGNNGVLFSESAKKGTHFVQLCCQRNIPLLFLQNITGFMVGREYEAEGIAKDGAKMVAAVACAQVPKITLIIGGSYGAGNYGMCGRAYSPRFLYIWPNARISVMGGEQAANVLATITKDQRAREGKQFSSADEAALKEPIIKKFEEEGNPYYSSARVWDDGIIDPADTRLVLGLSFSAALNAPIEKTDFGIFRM
Chain of UniProt Q96QZ7 (Q96QZ7 whole entry, looked up): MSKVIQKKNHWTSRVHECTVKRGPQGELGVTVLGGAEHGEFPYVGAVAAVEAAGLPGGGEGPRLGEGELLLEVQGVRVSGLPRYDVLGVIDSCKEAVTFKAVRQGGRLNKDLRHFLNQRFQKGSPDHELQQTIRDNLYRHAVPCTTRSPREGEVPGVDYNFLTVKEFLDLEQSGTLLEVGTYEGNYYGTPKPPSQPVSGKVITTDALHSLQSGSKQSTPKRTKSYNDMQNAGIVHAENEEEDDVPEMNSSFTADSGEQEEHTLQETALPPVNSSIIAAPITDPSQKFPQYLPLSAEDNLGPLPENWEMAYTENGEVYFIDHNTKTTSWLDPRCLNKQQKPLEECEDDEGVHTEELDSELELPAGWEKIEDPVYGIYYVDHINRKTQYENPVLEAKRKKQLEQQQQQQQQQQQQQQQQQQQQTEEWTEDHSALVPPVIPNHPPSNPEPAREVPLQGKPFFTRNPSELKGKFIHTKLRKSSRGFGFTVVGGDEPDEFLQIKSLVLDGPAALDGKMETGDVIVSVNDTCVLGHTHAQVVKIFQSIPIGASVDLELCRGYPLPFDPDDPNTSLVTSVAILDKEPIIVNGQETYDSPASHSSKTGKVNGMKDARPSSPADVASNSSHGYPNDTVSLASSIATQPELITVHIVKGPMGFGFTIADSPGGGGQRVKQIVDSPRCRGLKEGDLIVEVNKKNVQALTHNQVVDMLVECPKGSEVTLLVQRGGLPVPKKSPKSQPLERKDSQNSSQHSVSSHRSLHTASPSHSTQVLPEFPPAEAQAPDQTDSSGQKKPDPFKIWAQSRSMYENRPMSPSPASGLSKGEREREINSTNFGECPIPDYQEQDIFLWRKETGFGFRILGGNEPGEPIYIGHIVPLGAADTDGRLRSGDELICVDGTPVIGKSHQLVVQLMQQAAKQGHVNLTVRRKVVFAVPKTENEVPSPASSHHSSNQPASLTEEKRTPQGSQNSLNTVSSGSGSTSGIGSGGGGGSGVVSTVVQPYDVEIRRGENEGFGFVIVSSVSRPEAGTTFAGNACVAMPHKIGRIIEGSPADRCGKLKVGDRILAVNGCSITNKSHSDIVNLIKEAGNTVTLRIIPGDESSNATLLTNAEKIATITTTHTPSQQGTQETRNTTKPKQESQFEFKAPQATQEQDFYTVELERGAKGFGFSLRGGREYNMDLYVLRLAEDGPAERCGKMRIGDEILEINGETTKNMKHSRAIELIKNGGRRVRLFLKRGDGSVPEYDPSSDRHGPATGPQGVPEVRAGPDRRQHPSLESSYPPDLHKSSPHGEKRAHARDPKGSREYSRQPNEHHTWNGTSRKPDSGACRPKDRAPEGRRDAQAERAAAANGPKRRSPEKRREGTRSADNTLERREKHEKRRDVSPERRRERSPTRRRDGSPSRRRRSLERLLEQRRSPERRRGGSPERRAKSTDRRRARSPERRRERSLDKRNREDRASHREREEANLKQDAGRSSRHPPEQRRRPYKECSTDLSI
Chain of UniProt P01116 (P01116 whole entry, looked up): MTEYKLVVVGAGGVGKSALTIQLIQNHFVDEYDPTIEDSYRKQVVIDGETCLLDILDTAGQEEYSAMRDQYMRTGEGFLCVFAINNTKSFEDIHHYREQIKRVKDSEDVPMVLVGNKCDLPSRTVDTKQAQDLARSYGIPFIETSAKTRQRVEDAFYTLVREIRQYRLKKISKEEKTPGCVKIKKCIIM
Chain of UniProt Q8WV07 (Q8WV07 whole entry, looked up): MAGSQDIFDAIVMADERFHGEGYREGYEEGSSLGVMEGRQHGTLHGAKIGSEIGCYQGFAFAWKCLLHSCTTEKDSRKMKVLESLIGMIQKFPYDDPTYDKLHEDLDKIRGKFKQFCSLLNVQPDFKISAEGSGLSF
Chain of UniProt Q6N075 (Q6N075 whole entry, looked up): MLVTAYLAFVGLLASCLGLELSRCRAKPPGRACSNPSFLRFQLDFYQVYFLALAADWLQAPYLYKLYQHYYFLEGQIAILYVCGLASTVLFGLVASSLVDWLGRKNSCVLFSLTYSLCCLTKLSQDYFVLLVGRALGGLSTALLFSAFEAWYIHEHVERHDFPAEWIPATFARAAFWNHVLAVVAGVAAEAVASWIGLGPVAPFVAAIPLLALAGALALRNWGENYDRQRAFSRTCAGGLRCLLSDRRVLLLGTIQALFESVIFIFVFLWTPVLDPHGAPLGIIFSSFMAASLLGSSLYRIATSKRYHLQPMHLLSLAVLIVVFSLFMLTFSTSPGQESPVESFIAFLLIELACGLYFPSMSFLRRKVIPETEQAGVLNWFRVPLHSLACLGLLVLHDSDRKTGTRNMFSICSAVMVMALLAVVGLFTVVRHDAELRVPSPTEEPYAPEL

Compound in the first test: CC(C)C1=C2N=C(C=C(N2N=C1)NCC3=CC=CC=C3)NCCCCCCN
The experiment in a line: log2 fold change, soluble protein after heating vs DMSO (PISA); higher = thermal stabilisation; K562 cells, 10 uM, 30 min; active = over 0.2 and 3.5 SD of the protein, either way, in both replicates (recomputed). In outline: (§1)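 Quantification of soluble protein used TMTpro 16plex LC-MS/MS, with channel sums equalised. Samples were the supernatant after 21,000xg for 90 min of pooled aliquots from K562 cells (2×10^6 cells/mL) treated with 10 μM compound for 30 min, heated for 3 min over 48°C-58°C, and extracted in PBS with 0.5% NP-40 at 4°C. Values, from duplicates, describe thermal stability against control samples on a log2 fold-change scale.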
As for KPNA6 (UniProt O60684), the log2 fold change was -0.239.

Take KDM3B (UniProt Q7LBC6): the log2 fold change is -0.047.

As to LMBRD2 (UniProt Q68DH5), the log2 fold change is -0.244 (active).

For the target ME2 (UniProt P23368), the log2 fold change was 0.152.

For ILKAP (UniProt Q9H0C8), the log2 fold change is -0.078.

As to MFN2 (UniProt O95140), the log2 fold change was -0.479 (active).

For the target INPP5B (UniProt P32019), the log2 fold change is -0.308 (active).

Regarding LARP1 (UniProt Q6PKG0), the log2 fold change was -0.088.

On to MIER1 isoform 12 (UniProt Q8N108), for which the log2 fold change was -0.062.

L2HGDH (UniProt Q9H9P8): the log2 fold change was -0.069.

Turning to KRAS isoform 2 (UniProt P01116), the log2 fold change is 0.099.

For LTO1 (UniProt Q8WV07), the log2 fold change is -0.017.

MFN1 (UniProt Q8IWA4): the log2 fold change is -0.607 (active).

IKZF1 (UniProt Q13422): the log2 fold change is -0.016.

MAP3K7 (UniProt O43318): the log2 fold change was -0.159.

As to KIF3A (UniProt Q9Y496), the log2 fold change was -0.336.

Consider IMMT isoform 4 (UniProt Q16891), for which the log2 fold change is -0.179.

Take LDLR (UniProt P01130): the log2 fold change was -0.009.

Turning to LMNA (UniProt P02545), the log2 fold change is 0.076.

Turning to MAGI1 (UniProt Q96QZ7), the log2 fold change is -0.009.

For the target MAP3K4 isoform 2 (UniProt Q9Y6R4), the log2 fold change was -0.027.

As for IWS1 (UniProt Q96ST2), the log2 fold change is 0.166.

Turning to INTS5 (UniProt Q6P9B9), the log2 fold change was 0.052.

For KLHDC4 (UniProt Q8TBB5), the log2 fold change is 0.065.

For LSS (UniProt P48449), the log2 fold change was 0.199.

As for MAN2B2 (UniProt Q9Y2E5), the log2 fold change was -0.078.

As to KHDC4 (UniProt Q7Z7F0), the log2 fold change is -0.009.

Regarding MCCC2 (UniProt Q9HCC0), the log2 fold change is 0.024.

MAPKAPK5 (UniProt Q8IW41): the log2 fold change is 0.218.

As to JMJD6 isoform 3 (UniProt Q6NYC1), the log2 fold change was -0.041.

Take LARP4B (UniProt Q92615): the log2 fold change is -0.213.

Turning to LEO1 (UniProt Q8WVC0), the log2 fold change was -0.016.

In the case of KDM1A isoform 2 (UniProt O60341), the log2 fold change was -0.041.

Turning to MFSD5 isoform 2 (UniProt Q6N075), the log2 fold change is -0.053.

Take ITIH4 (UniProt Q14624): the log2 fold change was 0.045.

As to LARP4 isoform 4 (UniProt Q71RC2), the log2 fold change is -0.19.

As to LTV1 (UniProt Q96GA3), the log2 fold change was -0.233.

As for LIAS (UniProt O43766), the log2 fold change was -0.023.

Compound in another test: CC(C)C[C@@H](C=O)NC(=O)[C@H](CC(C)C)NC(=O)[C@H](CC(C)C)NC(=O)OCc1ccccc1
The test is described as above. In outline:
as §1
As for KPNA6 (UniProt O60684), the log2 fold change is 0.087.

Consider KDM3B (UniProt Q7LBC6), for which the log2 fold change was 0.014.

In the case of LMBRD2 (UniProt Q68DH5), the log2 fold change was -0.093.

As for ME2 (UniProt P23368), the log2 fold change is 0.025.

For ILKAP (UniProt Q9H0C8), the log2 fold change is -0.053.

For MFN2 (UniProt O95140), the log2 fold change is 0.032.

As to INPP5B (UniProt P32019), the log2 fold change is 0.122.

With LARP1 (UniProt Q6PKG0), the log2 fold change is 0.036.

On to MIER1 isoform 12 (UniProt Q8N108), for which the log2 fold change is 0.03.

For L2HGDH (UniProt Q9H9P8), the log2 fold change is -0.026.

Turning to KRAS isoform 2 (UniProt P01116), the log2 fold change is 0.241 (active).

For the target LTO1 (UniProt Q8WV07), the log2 fold change is 0.

With MFN1 (UniProt Q8IWA4), the log2 fold change is 0.078.

As for IKZF1 (UniProt Q13422), the log2 fold change was 0.011.

MAP3K7 (UniProt O43318): the log2 fold change is 0.05.

For the target KIF3A (UniProt Q9Y496), the log2 fold change is -0.065.

On to IMMT isoform 4 (UniProt Q16891), for which the log2 fold change was -0.013.

As for LDLR (UniProt P01130), the log2 fold change was 0.171.

For the target LMNA (UniProt P02545), the log2 fold change is 0.

Consider MAGI1 (UniProt Q96QZ7), for which the log2 fold change is 0.01.

Regarding MAP3K4 isoform 2 (UniProt Q9Y6R4), the log2 fold change is -0.023.

For IWS1 (UniProt Q96ST2), the log2 fold change is -0.04.

Take INTS5 (UniProt Q6P9B9): the log2 fold change was -0.064.

Take KLHDC4 (UniProt Q8TBB5): the log2 fold change is 0.017.

LSS (UniProt P48449): the log2 fold change was 0.077.

On to MAN2B2 (UniProt Q9Y2E5), for which the log2 fold change is 0.043.

On to KHDC4 (UniProt Q7Z7F0), for which the log2 fold change is 0.015.

For the target MCCC2 (UniProt Q9HCC0), the log2 fold change is -0.04.

For the target MAPKAPK5 (UniProt Q8IW41), the log2 fold change was 0.055.

As to JMJD6 isoform 3 (UniProt Q6NYC1), the log2 fold change is 0.004.

Regarding LARP4B (UniProt Q92615), the log2 fold change was 0.002.

As for LEO1 (UniProt Q8WVC0), the log2 fold change is 0.068.

Take KDM1A isoform 2 (UniProt O60341): the log2 fold change is 0.031.

Take MFSD5 isoform 2 (UniProt Q6N075): the log2 fold change is 0.003.

As to ITIH4 (UniProt Q14624), the log2 fold change is -0.113.

In the case of LARP4 isoform 4 (UniProt Q71RC2), the log2 fold change was 0.059.

As for LTV1 (UniProt Q96GA3), the log2 fold change is 0.104.

In the case of LIAS (UniProt O43766), the log2 fold change is 0.131.

Values taken from the supplement of paper PMC10849652.
